Source: PubChem BioAssay
IDH1 R132H inh – inhibitors of human mutant IDH1 R132H; O75874; IDH1-R132H enzyme, NADPH consumption, diaphorase/resazurin fluorescence; Potency, µM (highest dose often 76.6 µM), without a hit: at the top dose activity change, negative = inhibition, usual class: inhibitors; 390,000 tested, 0.093% active; AID 602179; further: potency means the concentration at half of the fitted maximal effect; on the % scale 0 is the no-effect control and ±100 the full control effect; nearly all actives have a fitted effect of over 65% in size
Target sequence (O75874 whole entry R132H, stated change not applied): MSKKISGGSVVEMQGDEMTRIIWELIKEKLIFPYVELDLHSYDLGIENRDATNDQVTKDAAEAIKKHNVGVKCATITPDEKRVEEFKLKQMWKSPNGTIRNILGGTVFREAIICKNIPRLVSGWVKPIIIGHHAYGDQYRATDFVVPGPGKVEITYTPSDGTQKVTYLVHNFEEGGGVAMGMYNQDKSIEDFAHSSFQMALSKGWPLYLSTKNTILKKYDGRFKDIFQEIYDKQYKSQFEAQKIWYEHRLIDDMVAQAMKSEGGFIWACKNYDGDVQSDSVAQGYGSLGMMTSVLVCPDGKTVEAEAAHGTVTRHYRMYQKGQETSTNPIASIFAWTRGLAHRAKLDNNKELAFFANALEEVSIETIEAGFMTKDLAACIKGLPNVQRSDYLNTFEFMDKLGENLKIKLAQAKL
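IDH1-R132H (0.5 ug/mL dispensed) in pH 7.5 Tris buffer was preincubated 30 min with compound, then given a substrate mix of 0.016 mM NADPH and 2 mM alpha-KG for 80 min at room temperature; remaining NADPH was read by diaphorase/resazurin fluorescence.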
gsp antagonist – gsp mutant antagonism; Potency, µM (series often up to 76.9 µM), for the others: at the highest dose activity change, negative = inhibition, usual class: inhibitors; 340,000 tested, 0.4% active; gsp-mutant cells, cAMP HTRF, 30 min; calls by dose curve; cell line not stated here;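 further: intracellular cAMP measured with PDE inhibitor Ro 20-1724 present during compound exposure; potency means the concentration at half of the fitted maximal effect; on the % scale 0 is the no-effect control and ±100 the full control effect; nearly all actives have a fitted effect of over 65% in size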
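Cells in G418 medium, seeded 16-24 h, 37C; buffer exchange to DPBS + 1 mM CaCl2, 0.5 mM MgCl2, 0.05% BSA; cpds in DMSO + […] (300 uM stock), 30 min 37C; HTRF cAMP detection.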
gsp ag – activates gsp, the McCune-Albright syndrome mutation. AID 624287. gsp mutant cells, cAMP HTRF, 30 min. Potency, µM (series often up to 76.9 µM), without a hit: top-dose activation (cAMP increase), usual class: activators. 340,000 tested, 0.13% active; active means well fitted activation curve with a large enough effect; inconclusive means small, poorly fitted or top-dose-only effect, or another doubt; inactive means no such curve, though single readings can be large or run the other way; cell line not stated here;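 further: phosphodiesterase inhibitor Ro 20-1724 added with compounds to block cAMP breakdown; potency means the concentration at half of the fitted maximal effect; nearly all actives have a fitted effect of over 60% in size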
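Cells stably selected in G418 were plated at 2000/well, grown 16-24 hr, then given compounds in DMSO with the PDE inhibitor […] (300 uM solution added) for 30 min at 37C; cAMP was read by HTRF.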
IL-2 act – activators of IL-2 | IL-2 activation reporter assay, cell-based qHTS; stimulated with anti-CD3/CD4/CD28 beads; in transgenic mouse T cells | 360,000 tested, 0.065% active | activation, % (series mostly up to about 46 µM) | AID 652025; in the data active means activation above about 50%; inconclusive means mostly about 30% to 49%; further: 0% is about no effect
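Quantitative HTS in unstimulated transgenic mouse T cells, with memory T cells as non-tolerant control and PMA/ionomycin as tolerance-bypass control. Compound pretreatment lasted 60 minutes before 18 h bead stimulation; EGFP/DsRed fluorescence read.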
BRCA1 expr up – BRCA1 expression activation; MCF7-BRCA1-FFLuc reporter, luminescence, 48 h; response scale: scaled: vehicle 0%, 10 µM genistein 100%; Potency, µM (top dose mostly 46.1 µM), without a hit: at the top dose activation, usual class: activators; 380,000 tested, 1.1% active; further: potency means the concentration at half of the fitted maximal effect; nearly all actives have a fitted effect of over 80% in size
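48 h compound treatment of MCF7-BRCA1-FFLuc cells (phenol-red free MEM, 37 °C), then 15 min with luciferase substrate and luminescence imaging.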
Numbers without * were called inactive; [ ] = another dose, or the depositor's remark. The list is not random: actives were taken first. Their share in the collection is about 1.5%. Unless noted, the call rests on the fitted dose curve; in most records, active means well fitted curve in the direction sought with a large enough effect; inconclusive means small, poorly fitted or top-dose-only effect, or another doubt; inactive means no such curve, though single readings can be large; an effect the other way counts as inactive or inconclusive.

How did O=C(CC(SCc1ccco1)c1ccc(O)cc1)c1cccs1 (configuration not stated) do in these assays?
IDH1 R132H inh: 5%; gsp antagonist: 3%[15.4 µM]; gsp ag: 23%; IL-2 act: 0; BRCA1 expr up: inconclusive

What do the screens show for `CCCN1C(=O)/C(=C/c2c(NCCCOCC)nc3c(C)cccn3c2=O)SC1=S`?
IDH1 R132H inh: 10%; gsp antagonist: 3%; gsp ag: -2%; IL-2 act: -1; BRCA1 expr up: -10%

How did COc1cccc(CN(C(=O)c2ccc(C(C)(C)C)cc2)C2CCS(=O)(=O)C2)c1 (configuration not stated) do in these assays?
IDH1 R132H inh: -2%

Results for Cc1ccc(Nc2nc(N)nc(CSc3nccn3C)n2)c(C)c1 ?
IDH1 R132H inh: 5%; gsp antagonist: 7%; gsp ag: -3%; IL-2 act: 1; BRCA1 expr up: 7.1µM*

How did CC(C)(C)c1ccc(CC(=O)N2CCC2(C)C(=O)Nc2cnc3ccccc3c2)cc1 (configuration not stated) do in these assays?
IL-2 act: -1; BRCA1 expr up: -39%

How did Cc1ccc2oc(C(=O)Nc3cccc(-c4nc5ccccc5s4)c3)c(C)c2c1 do in these assays?
IDH1 R132H inh: -5%; BRCA1 expr up: 57%

How did COc1ccc(CCn2c(=N)c(S(=O)(=O)c3ccc(Cl)cc3)cc3c(=O)n4ccccc4nc32)cc1 do in these assays?
IDH1 R132H inh: -1%; gsp antagonist: -9%; gsp ag: 36%; IL-2 act: 80*; BRCA1 expr up: 0%

Results for CCOc1ccc2oc(C(=O)NCC3CCCO3)c(C)c2c1 (configuration not stated) ?
IDH1 R132H inh: -7%; gsp antagonist: 4%; gsp ag: 25%; IL-2 act: -1; BRCA1 expr up: 8.9µM*

How did c1ccc2c(c1)[nH]c1c(N3CCCC3)ncnc12 do in these assays?
IDH1 R132H inh: 15%; gsp antagonist: inconclusive; gsp ag: inconclusive; IL-2 act: 2; BRCA1 expr up: 1%

How did COc1ccc(-c2nnc(SCC(=O)c3cccs3)o2)cc1 do in these assays?
IDH1 R132H inh: 4%; gsp antagonist: 3%; gsp ag: 6%; IL-2 act: -2; BRCA1 expr up: 7.1µM*

Results for COc1ccc(S(=O)(=O)N(C)[C@H]2C[C@H]3c4cc(Oc5ccccc5C)ccc4CCN3C(=O)[C@H]2[C@H](C)O)cc1 ?
IDH1 R132H inh: inconclusive; gsp ag: 10%; IL-2 act: -5; BRCA1 expr up: -58%

Results for CC1(C)CC(=O)c2c(O)cc(OCC(=O)Nc3ccc(S(N)(=O)=O)cc3)cc2O1 ?
IDH1 R132H inh: -16%; gsp antagonist: -11%; IL-2 act: 0; BRCA1 expr up: -1%

Results for Cc1ccc(S(=O)(=O)N(C)c2ccc(C(=O)Nc3cccc(C)n3)cc2)cc1 ?
IDH1 R132H inh: 9%; gsp antagonist: 35µM*; gsp ag: 9%[15.4 µM]; IL-2 act: -1; BRCA1 expr up: -3%

Results for COc1ccc(/C=C/c2ccc3ccccc3n2)c(OC)c1 ?
BRCA1 expr up: -56%

Results for CN(Cc1nccs1)C(=O)c1ccc2nc(Cc3ccccc3F)oc2c1 ?
IDH1 R132H inh: -8%; gsp antagonist: 1%; gsp ag: -36%; IL-2 act: -3; BRCA1 expr up: 3.2µM*

How did COC(=O)N/N=C\C=C\c1ccc2c(c1)OCO2 do in these assays?
IDH1 R132H inh: 3%; gsp antagonist: inconclusive; gsp ag: -30%; IL-2 act: 0; BRCA1 expr up: 4.5µM*

Results for CC1(C)Cc2c(C#N)c(N3CCN(C(=O)c4ccccc4)CC3)nc(-c3ccco3)c2CS1 ?
IDH1 R132H inh: -1%; gsp antagonist: -8%; gsp ag: 1%; IL-2 act: -1; BRCA1 expr up: 26%

What do the screens show for `Nc1c(-c2ccc(Cl)cc2)cnn1-c1ccccc1`?
IDH1 R132H inh: 0%; gsp antagonist: 1%; gsp ag: -62%; IL-2 act: -3; BRCA1 expr up: inconclusive

How did O=C(Cn1cnc2c(oc3ccccc32)c1=O)Nc1ccccc1C(F)(F)F do in these assays?
IDH1 R132H inh: -2%

What do the screens show for `Cc1ccc(NC(=O)Cc2ccc(-c3ccccc3)cc2)nc1`?
IDH1 R132H inh: -3%; gsp antagonist: -10%; gsp ag: 4%; IL-2 act: -2; BRCA1 expr up: -3%

Results for O=C(CSc1nnc(-c2cccc(Cl)c2)o1)Nc1ccc2c(c1)OCCO2 ?
IDH1 R132H inh: 2%; gsp antagonist: -9%; gsp ag: 0%; IL-2 act: -2; BRCA1 expr up: 7.9µM*

How did CCOc1ccc(CN(C)CC(=O)Nc2ccccc2C(=O)NC2CC2)cc1 do in these assays?
IDH1 R132H inh: 2%; gsp antagonist: 9%; gsp ag: -6%; IL-2 act: -4; BRCA1 expr up: -13%

What do the screens show for `Cc1ccc(Nc2nc(N)nc(CSC(=S)N3CCOCC3)n2)cc1`?
IDH1 R132H inh: 4%; gsp antagonist: -4%; gsp ag: 0%; IL-2 act: -3; BRCA1 expr up: 5µM*

What do the screens show for `Cc1ccc(OCc2ccc(C(=O)Nc3ccc(S(N)(=O)=O)cc3)o2)cc1`?
IDH1 R132H inh: -6%; gsp antagonist: 3%; gsp ag: 18%[15.4 µM]; IL-2 act: -1; BRCA1 expr up: 10µM*

Results for CCSc1nnc(NC(=O)c2cc(C)oc2C)s1 ?
IDH1 R132H inh: 8%; gsp antagonist: 0%; gsp ag: -10%; IL-2 act: 0; BRCA1 expr up: inconclusive

How did COC(=O)c1cc2c(=O)c3ccccc3oc2nc1/C=C/N(C)C do in these assays?
IDH1 R132H inh: 4%; gsp antagonist: 35µM*; gsp ag: -7%[15.4 µM]; IL-2 act: 14; BRCA1 expr up: 7%

What do the screens show for `O=c1cc(N2CCCCC2)c2ccccc2o1`?
IDH1 R132H inh: 0%; gsp antagonist: -9%; gsp ag: 4%; IL-2 act: 0; BRCA1 expr up: 6%

What do the screens show for `O=C(COc1ccccc1C(=O)OCC(=O)N1CCOCC1)Nc1ccc(Br)cc1`?
BRCA1 expr up: 53%

Results for O=C(Nc1cccc(-c2ccc(N3CCOCC3)nn2)c1)c1cccc(Cl)c1 ?
IDH1 R132H inh: 11%; gsp ag: -5%; IL-2 act: -4; BRCA1 expr up: 7.1µM*

How did CCCc1nc2c3ccccc3ccn2c1Cc1ccccc1 do in these assays?
IL-2 act: -1; BRCA1 expr up: 11µM*

Results for CC(O)C1CCC2C3CCC4CC(O)CCC4(C)C3C(=O)CC12C (configuration not stated) ?
IDH1 R132H inh: 5%; gsp antagonist: -5%; IL-2 act: 1; BRCA1 expr up: -16%

Results for N#CC(C(=O)NCc1ccccc1)c1nc2ccccc2nc1N1CCCC1 (configuration not stated) ?
IDH1 R132H inh: 2%; gsp antagonist: 10%; gsp ag: inconclusive; IL-2 act: 153*; BRCA1 expr up: -10%

How did Cc1nc(Nc2ccccc2)sc1C(=O)c1ccccc1 do in these assays?
IDH1 R132H inh: -5%; gsp antagonist: 5%; gsp ag: 5%; IL-2 act: -2; BRCA1 expr up: 10µM*

What do the screens show for `Nc1ccccc1C#Cc1ccc2[nH]ccc2c1`?
IDH1 R132H inh: 9%; gsp antagonist: 5%; gsp ag: 0%; IL-2 act: 0; BRCA1 expr up: 10µM*
